Among the data in PubChem BioAssay (EPA / NIEHS) are outcome and AC50 values, retold here.

Inconclusive results are not listed. Calls of active or inactive are those of the source. Rule for the calls, unless noted: active = hit-call score of the fitted dose curve at least 0.9, where 1 is the maximum; inactive = score below 0.9.

Assay [1] in a line: ATG_CRE_CIS: Attagene CIS-FACTORIAL HepG2 Assay for human cAMP Responsive Element (CRE) binding protein 3 (AID 2282926). Conditions: HepG2 CRE cis-reporter, Attagene multiplexed mRNA; actives raise or lower the signal. The procedure, abridged:
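Induced reporter mRNA from a CRE cis element, measured in HepG2 among many multiplexed units at 24 h. Detection used RT-PCR plus capillary electrophoresis of fluorescent fragments; DMSO served as negative control.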

The nature of assay [2]: ATG_CMV_CIS: Attagene CIS-FACTORIAL HepG2 Assay for human CMV (Internal Marker) (AID 2282928).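 Note: endpoint acts as a background internal control marker rather than a target.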 The settings on record: HepG2 CMV promoter reporter, transcription factor profiling; actives raise or lower the signal. The procedure, abridged:
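Readout: fluorescent reporter cDNA fragments separated by capillary electrophoresis after RT-PCR and HpaI cut. Cells: HepG2 carrying transfected cis-promoter reporter constructs, dosed 24 h. Endpoint serves as background internal-marker control, fit bidirectionally versus DMSO.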

Assay [3] has as its target Aryl hydrocarbon receptor (Homo sapiens) (UniProt P35869). The assay is described as follows: ATG_Ahr_CIS: Attagene CIS-FACTORIAL HepG2 Assay for human Aryl Hydrocarbon Receptor (Ahr) (AID 2282930). Conditions: HepG2 AhR cis-factorial reporter transcription; actives raise or lower the signal. The procedure, abridged: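 Read-out: reporter mRNA quantified by RT-PCR with fluorescent primer extension and capillary electrophoresis. Human HepG2 liver cells carried transfected cis-promoter reporter units and were exposed to chemical for 24 h; gain or loss fitted relative to DMSO.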

Assay [4] in a line: ATG_AP_1_CIS: Attagene CIS-FACTORIAL HepG2 Assay for human Activator Protein 1 (AP-1) (AID 2282931). Conditions: HepG2 Attagene cis-factorial AP-1 reporter mRNA; actives raise or lower the signal. The procedure, abridged:
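HepG2, transient cis-reporter transfection; 24 h; readout RT-PCR/CE fluorescence; DMSO baseline, gain and loss fitted.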

A short description of assay [5]: ATG_BRE_CIS: Attagene CIS-FACTORIAL HepG2 Assay for human Bone Morphogenetic Protein (BMP) Response Element (BRE) (AID 2282933). Conditions: HepG2 BMP response element reporter, Attagene transcription factor profiling; actives raise or lower the signal. The procedure, abridged:
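Read-out: reporter mRNA induction quantified by RT-PCR and capillary electrophoresis after 24 h chemical exposure of transfected HepG2 cells. Endogenous factor activity on the BMP response element; gain or loss fitted against DMSO baseline.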

Assay [6] in a line: ATG_Ets_CIS: Attagene CIS-FACTORIAL HepG2 Assay for human Erythroblast Transformation Specific (ETS) (AID 2282941). Conditions: HepG2 ETS cis-reporter transcription, actives raise or lower the signal. The procedure, abridged:
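RT-PCR/capillary electrophoresis fluorescence read-out of reporter mRNA; HepG2 transient multi-reporter transfection; 24 h compound exposure; gain or loss of signal fitted bidirectionally relative to DMSO.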

Assay [7] addresses Hepatocyte nuclear factor 3-beta (Homo sapiens) (UniProt Q9Y261). Briefly: ATG_FoxA2_CIS: Attagene CIS-FACTORIAL HepG2 Assay for human Forkhead box A2 (FOXA2) (AID 2282942). Conditions: HepG2 cis-reporter transcription factor activity, 24 h; actives raise or lower the signal. The procedure, abridged:
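24 h dosing of HepG2 bearing cis-reporter constructs; mRNA readout by RT-PCR/CE fluorescence; bidirectional fit, DMSO baseline.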

A short description of assay [8]: ATG_FoxO_CIS: Attagene CIS-FACTORIAL HepG2 Assay for human Forkhead box O (FoxO) (AID 2282943). Conditions: HepG2 Attagene cis-reporter, FoxO element, mRNA; actives raise or lower the signal. The procedure, abridged:
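Read-out: fluorescence of 6-FAM-labelled reporter cDNA fragments resolved by capillary electrophoresis. Transiently transfected HepG2 cells were dosed for 24 h; activity fitted in both directions relative to DMSO controls.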

The nature of assay [9]: ATG_GATA_CIS: Attagene CIS-FACTORIAL HepG2 Assay for human GATA Binding Protein (AID 2282944). The settings on record: HepG2 GATA cis-element reporter, Attagene multiplex mRNA; actives raise or lower the signal. The procedure, abridged:
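Read-out: fluorescent reporter mRNA fragments resolved by capillary electrophoresis after RT-PCR. Human liver HepG2 cells carried transiently transfected cis-regulated reporter constructs; chemicals incubated 24 h; gain or loss of signal fitted relative to DMSO.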

Assay [10] has as its target Hypoxia-inducible factor 1-alpha (Homo sapiens) (UniProt Q16665). The assay is described as follows: ATG_HIF1a_CIS: Attagene CIS-FACTORIAL HepG2 Assay for human Hypoxia Inducible Factor 1 (HIF1A) (AID 2282951). Conditions: HepG2 Attagene cis-factorial HIF1a reporter transcription; actives raise or lower the signal. The procedure, abridged:
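After 24 h chemical exposure of reporter-transfected HepG2 cells, reporter cDNA was PCR-amplified, labelled by 6-FAM primer extension (2 min 95 C, 20 s 68 C, 10 min 72 C), HpaI-cut (2 h, 37 C) and analysed by CE.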

The target of assay [11] is Hepatocyte nuclear factor 6 (Homo sapiens) (UniProt Q9UBC0). Briefly: ATG_HNF6_CIS: Attagene CIS-FACTORIAL HepG2 Assay for human Hepatocyte Nuclear Factor 6 (HNF6) (AID 2282952). Conditions: HepG2 Attagene cis-factorial HNF6 reporter transcription; actives raise or lower the signal. The procedure, abridged:
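First, HepG2 cells were transfected with the multiplexed cis reporter library and dosed with chemical for 24 h. Next, RNA was reverse-transcribed, PCR-amplified and fluorescently labelled. Finally, HpaI-digested fragments were read by capillary electrophoresis.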

Assay [12] deals with Heat shock factor protein 1 (Homo sapiens) (UniProt Q00613). The assay is described as follows: ATG_HSE_CIS: Attagene CIS-FACTORIAL HepG2 Assay for human Heat Shock Transcription Factor 1 (HSE) (AID 2282953). Conditions: HepG2 HSE cis-reporter, Attagene RNA transcription; actives raise or lower the signal. The procedure, abridged: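 Read-out: fluorescence of reporter-specific RT-PCR fragments separated by capillary electrophoresis. HepG2 carrying transfected cis-element reporter units; 24 h dosing; activity fitted in both directions relative to DMSO baseline.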

A short description of assay [13]: ATG_MRE_CIS: Attagene CIS-FACTORIAL HepG2 Assay for human Metal Responsive Element (MRE) (AID 2282954). The settings on record: HepG2 MRE cis-reporter transcription, Attagene multiplex; actives raise or lower the signal. The procedure, abridged: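 RT-PCR/capillary electrophoresis readout of reporter mRNA, 24 h post-dosing, in HepG2 cells transfected with multiplexed cis-regulated reporter constructs. Gain or loss of signal fitted bidirectionally against DMSO baseline.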

Assay [14] has as its target Paired box protein Pax-6 (Homo sapiens) (UniProt P26367). Briefly: ATG_Pax6_CIS: Attagene CIS-FACTORIAL HepG2 Assay for human Paired Box 6 (PAX6) (AID 2282956). The settings on record: HepG2 CIS-FACTORIAL PAX6 reporter transcription, RNA readout; actives raise or lower the signal. The procedure, abridged: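 Readout: reporter transcript fluorescence after RT-PCR and capillary electrophoresis. Cells: HepG2, transiently transfected with cis-regulated MRTUs. Exposure 24 h. Gain or loss of signal fitted bidirectionally relative to DMSO.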

Assay [15] in a line: ATG_SREBP_CIS: Attagene CIS-FACTORIAL HepG2 Assay for human Sterol Regulatory Element Binding (SREBP) (AID 2282962). The settings on record: HepG2 Attagene cis-factorial SREBP reporter, mRNA; actives raise or lower the signal. The procedure, abridged: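 Readout: fluorescent reporter-transcript peaks resolved by capillary electrophoresis after RT-PCR. Cells were human HepG2 carrying transfected cis-promoter reporter constructs, dosed for 24 h. Gain or loss of signal was fitted against DMSO controls.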

A short description of assay [16]: ATG_VDRE_CIS: Attagene CIS-FACTORIAL HepG2 Assay for human Vitamin D Receptor Element (VDRE) (AID 2282968). Conditions: HepG2 VDRE cis-reporter transcription, actives raise or lower the signal. The procedure, abridged: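 Transient MRTU transfection of HepG2, 24 h compound exposure. Readout: reporter transcripts via RT-PCR and capillary electrophoresis, fluorescence. Bidirectional fit vs DMSO.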

The nature of assay [17]: ATG_NF_kB_CIS: Attagene CIS-FACTORIAL HepG2 Assay for human Nuclear Factor Kappa B (NF-kB) (AID 2282991). Conditions: HepG2 Attagene cis-factorial NF-kB reporter mRNA; actives raise or lower the signal. The procedure, abridged:
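Fluorescence of labelled RT-PCR products separated by capillary electrophoresis gives reporter mRNA levels from transfected HepG2 cells exposed 24 h; values are fitted in both directions relative to DMSO.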

A short description of assay [18]: ATG_NRF2_ARE_CIS: Attagene CIS-FACTORIAL HepG2 Assay for human Nuclear Factor Erythroid 2 Related Factor 2 (NFR2) response to Antioxidant Response Elements (ARE) (AID 2282992). The settings on record: HepG2 Attagene ARE/NRF2 reporter, transcription factor activity; actives raise or lower the signal. The procedure, abridged: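 Readout: reporter mRNA quantified by RT-PCR plus FAM-labelled primer extension, HpaI digestion and capillary electrophoresis, 24 h after dosing transfected HepG2 cells. Gain or loss of signal is fitted bidirectionally against DMSO baseline.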

The target of assay [19] is Cellular tumor antigen p53 (Homo sapiens) (UniProt P04637). The assay is described as follows: ATG_p53_CIS: Attagene CIS-FACTORIAL HepG2 Assay for human p53 Transcription Factor (AID 2282994). The settings on record: HepG2 p53 cis-element reporter, Attagene mRNA; actives raise or lower the signal. The procedure, abridged:
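Read-out: reporter mRNA by RT-PCR plus capillary electrophoresis with fluorescence detection. Human HepG2 liver cells carried transfected multi-reporter cis-element constructs, dosed 24 h. Gain or loss of signal fitted bidirectionally against DMSO control.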

The nature of assay [20]: ATG_XTT_Cytotoxicity: Cytotoxicity Assessment in the Attagene TRANS-FACTORIAL HepG2 Assay (AID 2283584; active = hit-call score of the fitted dose curve at least 0.9, where 1 is the maximum). The procedure, abridged:
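HepG2 cells transiently transfected with GAL4-UAS multiple reporter units, dosed 24 h; cytotoxicity read by XTT as loss of signal versus DMSO baseline.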

Sequence of Aryl hydrocarbon receptor (Homo sapiens) (P35869 whole entry, looked up): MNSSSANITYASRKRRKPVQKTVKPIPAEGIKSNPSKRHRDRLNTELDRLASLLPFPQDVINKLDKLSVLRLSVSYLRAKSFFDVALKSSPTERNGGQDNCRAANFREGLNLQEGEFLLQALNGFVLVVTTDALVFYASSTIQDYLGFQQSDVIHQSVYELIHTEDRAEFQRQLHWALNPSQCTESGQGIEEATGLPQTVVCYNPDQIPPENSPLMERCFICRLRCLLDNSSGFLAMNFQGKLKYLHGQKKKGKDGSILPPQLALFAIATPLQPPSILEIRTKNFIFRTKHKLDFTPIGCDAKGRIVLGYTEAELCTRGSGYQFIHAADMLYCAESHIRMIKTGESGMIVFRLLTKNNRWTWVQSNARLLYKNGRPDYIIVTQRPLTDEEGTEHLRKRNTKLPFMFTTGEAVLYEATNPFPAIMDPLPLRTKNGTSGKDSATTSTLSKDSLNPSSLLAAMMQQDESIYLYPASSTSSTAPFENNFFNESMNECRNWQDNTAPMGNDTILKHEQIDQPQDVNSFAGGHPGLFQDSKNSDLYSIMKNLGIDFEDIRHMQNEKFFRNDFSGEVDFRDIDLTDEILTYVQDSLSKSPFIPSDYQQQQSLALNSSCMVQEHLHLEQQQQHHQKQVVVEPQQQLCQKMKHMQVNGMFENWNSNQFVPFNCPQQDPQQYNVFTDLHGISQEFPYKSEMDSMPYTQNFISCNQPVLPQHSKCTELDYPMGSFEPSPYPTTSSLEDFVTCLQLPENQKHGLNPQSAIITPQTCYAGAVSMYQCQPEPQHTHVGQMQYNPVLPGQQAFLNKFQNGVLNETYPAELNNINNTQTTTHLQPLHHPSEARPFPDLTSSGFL
Sequence of Hypoxia-inducible factor 1-alpha (Homo sapiens) (Q16665 whole entry, looked up): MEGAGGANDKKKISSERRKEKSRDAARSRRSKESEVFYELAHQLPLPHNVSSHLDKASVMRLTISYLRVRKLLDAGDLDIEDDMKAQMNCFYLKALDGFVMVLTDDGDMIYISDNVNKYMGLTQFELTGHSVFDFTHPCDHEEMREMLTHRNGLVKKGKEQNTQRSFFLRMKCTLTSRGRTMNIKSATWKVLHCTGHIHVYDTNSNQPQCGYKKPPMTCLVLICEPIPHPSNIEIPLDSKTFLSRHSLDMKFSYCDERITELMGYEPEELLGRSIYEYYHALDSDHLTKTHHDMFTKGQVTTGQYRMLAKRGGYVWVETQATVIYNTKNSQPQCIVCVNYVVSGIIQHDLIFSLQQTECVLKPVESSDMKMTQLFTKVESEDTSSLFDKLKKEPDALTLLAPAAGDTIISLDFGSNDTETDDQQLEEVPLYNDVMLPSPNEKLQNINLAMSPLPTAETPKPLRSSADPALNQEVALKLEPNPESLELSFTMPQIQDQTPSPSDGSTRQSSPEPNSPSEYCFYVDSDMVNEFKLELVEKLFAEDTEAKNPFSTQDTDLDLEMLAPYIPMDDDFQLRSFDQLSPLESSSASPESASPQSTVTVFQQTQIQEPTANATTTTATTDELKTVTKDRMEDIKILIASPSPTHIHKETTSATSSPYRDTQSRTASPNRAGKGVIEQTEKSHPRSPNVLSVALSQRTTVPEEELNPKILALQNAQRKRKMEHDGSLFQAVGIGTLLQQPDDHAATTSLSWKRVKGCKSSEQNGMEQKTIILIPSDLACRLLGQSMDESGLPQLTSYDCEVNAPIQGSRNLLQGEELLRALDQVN
Sequence of Cellular tumor antigen p53 (Homo sapiens) (P04637 whole entry, looked up): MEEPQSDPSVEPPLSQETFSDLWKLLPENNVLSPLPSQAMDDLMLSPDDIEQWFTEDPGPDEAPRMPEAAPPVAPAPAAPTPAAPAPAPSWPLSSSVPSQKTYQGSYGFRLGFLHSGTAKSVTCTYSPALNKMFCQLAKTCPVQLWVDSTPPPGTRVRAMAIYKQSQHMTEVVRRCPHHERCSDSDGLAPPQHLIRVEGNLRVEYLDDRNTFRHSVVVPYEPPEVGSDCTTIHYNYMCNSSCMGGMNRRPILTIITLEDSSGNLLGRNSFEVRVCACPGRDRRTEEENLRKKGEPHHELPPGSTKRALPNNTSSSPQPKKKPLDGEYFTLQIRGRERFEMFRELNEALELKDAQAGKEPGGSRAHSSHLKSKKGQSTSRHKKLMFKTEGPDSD
Sequence of Heat shock factor protein 1 (Homo sapiens) (Q00613 whole entry, looked up, the tested form may be a part): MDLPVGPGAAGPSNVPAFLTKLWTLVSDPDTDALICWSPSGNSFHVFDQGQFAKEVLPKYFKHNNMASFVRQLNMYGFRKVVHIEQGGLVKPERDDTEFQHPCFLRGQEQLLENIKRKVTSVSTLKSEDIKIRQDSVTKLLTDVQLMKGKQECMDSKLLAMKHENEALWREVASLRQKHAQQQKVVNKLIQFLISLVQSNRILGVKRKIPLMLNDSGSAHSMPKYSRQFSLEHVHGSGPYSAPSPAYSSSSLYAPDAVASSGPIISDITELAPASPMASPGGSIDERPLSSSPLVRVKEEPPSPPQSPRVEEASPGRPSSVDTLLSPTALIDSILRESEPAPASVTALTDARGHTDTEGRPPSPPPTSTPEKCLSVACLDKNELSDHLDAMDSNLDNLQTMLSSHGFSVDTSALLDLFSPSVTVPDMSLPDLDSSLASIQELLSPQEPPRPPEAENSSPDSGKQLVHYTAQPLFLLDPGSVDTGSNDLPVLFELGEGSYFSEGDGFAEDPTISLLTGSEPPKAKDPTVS
Sequence of Hepatocyte nuclear factor 3-beta (Homo sapiens) (Q9Y261 whole entry, looked up): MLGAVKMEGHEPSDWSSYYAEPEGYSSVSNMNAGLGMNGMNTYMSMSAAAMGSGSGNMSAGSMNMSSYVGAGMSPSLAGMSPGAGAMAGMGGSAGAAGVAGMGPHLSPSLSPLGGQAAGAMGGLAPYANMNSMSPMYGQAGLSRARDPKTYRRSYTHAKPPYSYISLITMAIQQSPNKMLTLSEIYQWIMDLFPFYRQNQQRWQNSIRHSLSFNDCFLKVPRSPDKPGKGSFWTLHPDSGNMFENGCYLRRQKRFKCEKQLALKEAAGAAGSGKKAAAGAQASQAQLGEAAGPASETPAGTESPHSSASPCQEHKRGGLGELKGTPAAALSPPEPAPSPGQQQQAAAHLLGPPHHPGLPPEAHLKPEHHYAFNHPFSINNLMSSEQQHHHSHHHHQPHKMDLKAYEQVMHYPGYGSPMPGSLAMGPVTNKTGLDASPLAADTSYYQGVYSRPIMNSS
Sequence of Hepatocyte nuclear factor 6 (Homo sapiens) (Q9UBC0 whole entry, looked up, the tested form may be a part): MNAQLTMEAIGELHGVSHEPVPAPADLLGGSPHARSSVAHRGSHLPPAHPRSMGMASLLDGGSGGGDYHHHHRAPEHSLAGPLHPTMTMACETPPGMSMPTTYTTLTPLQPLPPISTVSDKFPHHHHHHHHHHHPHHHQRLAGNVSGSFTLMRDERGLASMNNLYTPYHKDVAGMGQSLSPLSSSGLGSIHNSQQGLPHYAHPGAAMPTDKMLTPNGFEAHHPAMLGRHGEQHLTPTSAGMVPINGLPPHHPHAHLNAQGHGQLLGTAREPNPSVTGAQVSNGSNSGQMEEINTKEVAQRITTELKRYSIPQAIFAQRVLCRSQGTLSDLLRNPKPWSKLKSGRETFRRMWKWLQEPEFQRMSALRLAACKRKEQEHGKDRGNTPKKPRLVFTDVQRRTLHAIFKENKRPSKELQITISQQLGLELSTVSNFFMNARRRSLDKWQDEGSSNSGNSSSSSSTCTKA
Sequence of Paired box protein Pax-6 (Homo sapiens) (P26367 whole entry, looked up): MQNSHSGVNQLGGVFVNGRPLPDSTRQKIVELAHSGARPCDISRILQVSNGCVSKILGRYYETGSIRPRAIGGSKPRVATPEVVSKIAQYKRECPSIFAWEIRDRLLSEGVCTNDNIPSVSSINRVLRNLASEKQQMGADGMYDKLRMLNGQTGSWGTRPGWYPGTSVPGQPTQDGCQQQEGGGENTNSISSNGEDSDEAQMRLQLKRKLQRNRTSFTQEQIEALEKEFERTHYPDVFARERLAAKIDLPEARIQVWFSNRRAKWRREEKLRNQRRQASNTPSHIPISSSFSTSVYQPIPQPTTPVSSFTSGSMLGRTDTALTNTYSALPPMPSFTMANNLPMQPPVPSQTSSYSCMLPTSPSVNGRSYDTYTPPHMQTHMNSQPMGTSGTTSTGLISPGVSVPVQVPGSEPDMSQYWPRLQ

Consider `c1ccc(P(c2ccccc2)c2ccccc2)cc1`, for which the outcome in assay [1], in assay [2], in [3], in [4], in [5] and in assay [6] was inactive. For the same molecule, the call in assay [7], in [8], in [9], in assay [10], in assay [11] and in assay [12] was inactive. The result in [13], in [14], in assay [15], in [16], in assay [17] and in [19] was inactive. Also, in assay [18], the AC50 is 21.5 µM (active).
Consider `Oc1cc(Cl)ccc1Cl`, for which the molecule was called inactive in [1], in assay [2], in [3], in assay [4], in assay [5] and in assay [6]. For the same molecule, the outcome in [7], in [8], in assay [9], in [10], in assay [11] and in [12] was inactive. The molecule was called inactive in [13], in assay [14], in assay [15], in assay [16], in assay [17] and in [18]. Further, the outcome in assay [19] and in assay [20] was inactive.
For `CCOC(=O)N(C)N=O`, the result in [1], in assay [2], in assay [3], in [4], in assay [5] and in assay [6] was inactive. Moreover, the molecule was called inactive in assay [7], in [9], in [10], in [11], in assay [12] and in [13]. The result in assay [15], in [16], in [17], in assay [18] and in assay [19] was inactive.
Regarding `O=C(NCNC(=O)NC1C(=O)NC(=O)N1CO)NC1C(=O)NC(=O)N1CO` (configuration not stated), the outcome in assay [1], in assay [2], in assay [3], in assay [5], in assay [6] and in [8] was inactive. Besides, the molecule was called inactive in assay [11], in assay [12], in [18], in [19] and in assay [20]. The AC50 in assay [4] is 130 µM (active); in assay [13], 162 µM (active); in assay [14], 133 µM (active).
Consider `CC(C)C(=O)Cl`, for which the molecule was called inactive in assay [1], in [2], in [3], in [4], in assay [5] and in [6]. Besides, the call in assay [7], in [9], in assay [10], in assay [11], in assay [12] and in assay [13] was inactive. In addition, the outcome in [14], in assay [15], in assay [16], in assay [17], in [18] and in [19] was inactive. The molecule was called inactive in [20].
On to `CCC[N+](=O)[O-]`, for which the molecule was classed as inactive in [1], in [2], in assay [4], in assay [5], in assay [7] and in assay [10]. The result in assay [11], in assay [12], in [15], in assay [16], in assay [17] and in [18] was inactive. The result in [19] and in assay [20] was inactive. For the same molecule, the AC50 in assay [3] is 68.9 µM (active).
In the case of `COc1ccc(CO)cc1`, the outcome in [1], in assay [2], in assay [3], in assay [4], in assay [5] and in assay [6] was inactive. The molecule was classed as inactive in [7], in [8], in assay [10], in assay [11], in [12] and in assay [13]. The molecule was classed as inactive in [14], in assay [15], in assay [16], in assay [18], in assay [19] and in assay [20].
